Data on 13 compounds can be found in PubChem BioAssay (NCATS).

Inconclusive results are not listed. Calls of active or inactive are those of the source. Unless noted, calls come from the whole dose curve; as a rule, active = well fitted curve in the direction sought with a large enough effect; inconclusive = small, poorly fitted or top-dose-only effect, or another doubt; inactive = no such curve, though single readings can be large; an effect the other way counts as inactive or inconclusive.

Assay [1] can be described thus: P-glycoprotein substrates identified in KB-8-5-11 adenocarcinoma cell line, qHTS therapeutic library screen (AID 1346987). Note: nearly all actives have a fitted effect of over 65% in size. Note: potency is the fitted concentration of half-maximal effect. The settings on record: KB-8-5-11 (P-gp overexpressing) viability, CellTiter-Glo, 72 h; series mostly up to 44.5 µM. A digest of the protocol: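 In this qHTS, P-gp-rich KB-8-5-11 cells received library compounds across a concentration range. Viability was quantified by luminescence after 72 h at 37 degree C.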
A general note: Quantitative high-throughput screening tests each substance at several concentrations.

Assay [2] is described as follows: P-glycoprotein substrates identified in KB-3-1 adenocarcinoma cell line, qHTS therapeutic library screen (AID 1346986). Note: nearly all actives have a fitted effect of over 60% in size. The settings on record: KB-3-1 parental cells viability, CellTiter-Glo, 72 h; series mostly up to 44.5 µM. A digest of the protocol:
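Viability by CellTiter-Glo after 72 h compound exposure at 37 degree C, 5% CO2. Cytotoxic call: curve class -1.1 to -2.4, maximum response >50%, AC50 < 10 uM, compared across KB-3-1 and P-gp-overexpressing KB-8-5-11.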

Assay [3] can be described thus: NS1 protein of Zika virus - qHTS assay to identify small molecule inhibitors in human HEK 293 cells (AID 1347053). Note: nearly all actives have a fitted effect of over 55% in size. The settings on record: HEK293 ZIKV MR766 infection, NS1 TR-FRET, 24 h; series mostly up to 46.1 µM. A digest of the protocol:
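TR-FRET signal from two anti-ZIKV NS1 antibodies quantified NS1 in HEK 293 cells 24 h after MR766 infection at MOI = 0.5; compounds were added 1 h before virus. Uninfected cells and infected cells defined the NS1 normalization range.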

In assay [4] the target is Atrial natriuretic peptide receptor 1 (Homo sapiens) (UniProt P16066). The assay is described as follows: Natriuretic polypeptide receptor (hNpr1) antagonism - Pilot screen (AID 1347049; calls by dose curve;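 note: agonist-evoked cGMP luminescence read 20 min after hNppA addition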). The settings on record: hNpr1 cells, antagonist mode cGMP read-out; series mostly up to 57.5 µM. A digest of the protocol: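 cGMP-sensor HEK293/hNpr1 cells, 1500/well, plated overnight at 37C. 2% GloSensor reagent, 2 h RT. Compound (23 nL pin transfer) 30 min RT, baseline luminescence pre-read. 0.1 nM hNppA, 20 min RT, post-read.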
Chain of Atrial natriuretic peptide receptor 1 (Homo sapiens) (P16066 whole entry, looked up): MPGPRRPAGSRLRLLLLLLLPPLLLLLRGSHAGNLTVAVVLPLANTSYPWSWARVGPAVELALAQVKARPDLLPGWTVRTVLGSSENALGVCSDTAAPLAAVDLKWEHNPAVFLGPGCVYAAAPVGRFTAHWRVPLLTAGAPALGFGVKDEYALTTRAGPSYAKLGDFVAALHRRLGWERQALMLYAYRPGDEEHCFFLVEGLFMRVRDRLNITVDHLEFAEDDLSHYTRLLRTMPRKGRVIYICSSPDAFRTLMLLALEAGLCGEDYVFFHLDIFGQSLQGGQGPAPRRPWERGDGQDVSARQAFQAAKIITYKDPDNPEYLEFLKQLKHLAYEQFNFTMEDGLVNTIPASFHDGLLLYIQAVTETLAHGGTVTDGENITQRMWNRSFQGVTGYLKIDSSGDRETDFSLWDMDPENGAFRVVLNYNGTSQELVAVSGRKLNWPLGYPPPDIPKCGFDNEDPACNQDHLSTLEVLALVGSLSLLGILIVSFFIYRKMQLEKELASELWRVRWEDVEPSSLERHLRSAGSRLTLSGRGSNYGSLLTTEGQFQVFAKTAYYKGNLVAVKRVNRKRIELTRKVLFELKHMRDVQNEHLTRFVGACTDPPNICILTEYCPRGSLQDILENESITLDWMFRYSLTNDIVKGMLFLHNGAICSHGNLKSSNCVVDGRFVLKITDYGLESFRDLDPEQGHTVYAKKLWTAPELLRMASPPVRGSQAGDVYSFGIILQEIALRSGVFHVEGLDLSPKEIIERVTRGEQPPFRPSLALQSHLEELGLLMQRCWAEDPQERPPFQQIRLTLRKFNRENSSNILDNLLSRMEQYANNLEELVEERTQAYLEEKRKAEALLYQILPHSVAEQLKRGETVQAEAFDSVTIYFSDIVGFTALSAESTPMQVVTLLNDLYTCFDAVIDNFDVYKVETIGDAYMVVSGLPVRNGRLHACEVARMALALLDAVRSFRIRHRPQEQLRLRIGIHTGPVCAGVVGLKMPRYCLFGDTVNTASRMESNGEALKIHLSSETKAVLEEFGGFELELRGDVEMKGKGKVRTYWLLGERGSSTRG

Assay [5] concerns the target Atrial natriuretic peptide receptor 2 (Homo sapiens) (UniProt P20594). Briefly: Natriuretic polypeptide receptor (hNpr2) antagonism - Pilot subtype selectivity assay (AID 1347050; calls by dose curve). To be noted: NPR2-expressing cells, cGMP antagonist-mode read-out; series mostly up to 38.3 µM. The method, boiled down:
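Luminescence from a genetically encoded cGMP luciferase biosensor in hNpr2-expressing HEK293 cells is read before and 20 min after adding 1 nM hNppC. Test compounds, in interplate 1:5 titrations, are added 30-50 min ahead of the agonist.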

Assay [6] deals with T1, Tyrosine-protein phosphatase non-receptor type substrate 1 (Homo sapiens) + Leukocyte surface antigen CD47 (Homo sapiens) (UniProt P78324+Q08722). Briefly: CD47-SIRPalpha protein protein interaction - LANCE assay qHTS validation (AID 1347057; active = well fitted curve in the direction sought with a large enough effect in the signal ratio, with a control signal flat, not every such curve was filed as active; the % refers to the signal ratio). To be noted: Recombinant CD47-His / biotin-SIRPalpha, TR-FRET ratio; series mostly up to 38.3 µM. A digest of the protocol: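 Inhibition of soluble CD47/SIRPalpha ectodomain association by titrated compounds, measured as 665/615 nm time-resolved FRET ratio after sequential 30 min room-temperature incubations.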
T1 sequence (P78324 whole entry, looked up, the tested form may be a part): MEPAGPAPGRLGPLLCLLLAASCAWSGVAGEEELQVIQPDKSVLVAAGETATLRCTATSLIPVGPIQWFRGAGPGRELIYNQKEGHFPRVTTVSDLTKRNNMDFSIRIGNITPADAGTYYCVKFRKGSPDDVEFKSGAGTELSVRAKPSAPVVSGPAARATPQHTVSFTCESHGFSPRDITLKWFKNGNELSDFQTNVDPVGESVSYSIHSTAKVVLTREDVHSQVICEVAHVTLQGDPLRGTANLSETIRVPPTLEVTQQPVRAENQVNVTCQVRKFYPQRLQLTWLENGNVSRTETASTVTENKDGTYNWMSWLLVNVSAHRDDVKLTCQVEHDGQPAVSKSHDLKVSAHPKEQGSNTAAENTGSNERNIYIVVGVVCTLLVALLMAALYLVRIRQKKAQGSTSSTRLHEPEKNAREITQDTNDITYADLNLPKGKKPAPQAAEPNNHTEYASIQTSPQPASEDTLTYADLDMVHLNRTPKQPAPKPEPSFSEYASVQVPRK
T1 sequence (Q08722 whole entry, looked up, the tested form may be a part): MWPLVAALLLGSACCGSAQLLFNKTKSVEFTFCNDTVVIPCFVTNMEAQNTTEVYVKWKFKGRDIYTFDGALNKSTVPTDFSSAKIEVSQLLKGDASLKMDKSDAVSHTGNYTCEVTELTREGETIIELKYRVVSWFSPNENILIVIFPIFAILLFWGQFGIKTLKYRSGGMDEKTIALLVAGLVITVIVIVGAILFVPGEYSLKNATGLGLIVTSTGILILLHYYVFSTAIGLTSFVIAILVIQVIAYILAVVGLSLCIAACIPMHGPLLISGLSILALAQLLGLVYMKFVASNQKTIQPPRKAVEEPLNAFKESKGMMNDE
A general note: Time-resolved FRET reads energy transfer from a long-lived donor to a nearby acceptor.

Assay [7] has as its target T1, Tyrosine-protein phosphatase non-receptor type substrate 1 (Homo sapiens) + Leukocyte surface antigen CD47 (Homo sapiens). Briefly: CD47-SIRPalpha protein protein interaction - HTRF assay qHTS validation (AID 1347058; active = well fitted curve in the direction sought with a large enough effect in the signal ratio, not every such curve was filed as active; the % refers to the signal ratio). The settings on record: TR-FRET HTRF CD47-His / biotin-SIRPalpha binding, ratio 665/615; series mostly up to 38.3 µM. The method, boiled down:
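Soluble extracellular domains (6His-CD47, Avi-tag-biotinylated SIRPalpha) in PBS pH 7.4 with 0.05% IGEPAL CA-630. Compounds were preincubated 30 min at RT with CD47 and anti-His-Eu, then SIRPalpha and SAV-XL665 were added. TR-FRET 665/615 ratio.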

Assay [8] shares this target. Briefly: CD47-SIRPalpha protein protein interaction - Alpha assay qHTS validation (AID 1347059).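 Note: bead proximity luminescence from CD47 binding SIRPalpha after compound preincubation with SIRPalpha.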 To be noted: AlphaScreen CD47-His/biotin-SIRPalpha binding, LOPAC; series mostly up to 38.3 µM. The method, boiled down: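 SIRPalpha-biotin 25 nM + cpd, 30 min RT, dark; add CD47-His 12.5 nM, 30 min; add Ni-NTA/SAV beads 10 ug/mL, 30 min; AlphaScreen. Buffer PBS pH 7.4 + 0.05% IGEPAL CA-630. Non-biotinylated SIRPalpha as control inhibitor.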

Chain of Atrial natriuretic peptide receptor 2 (Homo sapiens) (P20594 whole entry, looked up): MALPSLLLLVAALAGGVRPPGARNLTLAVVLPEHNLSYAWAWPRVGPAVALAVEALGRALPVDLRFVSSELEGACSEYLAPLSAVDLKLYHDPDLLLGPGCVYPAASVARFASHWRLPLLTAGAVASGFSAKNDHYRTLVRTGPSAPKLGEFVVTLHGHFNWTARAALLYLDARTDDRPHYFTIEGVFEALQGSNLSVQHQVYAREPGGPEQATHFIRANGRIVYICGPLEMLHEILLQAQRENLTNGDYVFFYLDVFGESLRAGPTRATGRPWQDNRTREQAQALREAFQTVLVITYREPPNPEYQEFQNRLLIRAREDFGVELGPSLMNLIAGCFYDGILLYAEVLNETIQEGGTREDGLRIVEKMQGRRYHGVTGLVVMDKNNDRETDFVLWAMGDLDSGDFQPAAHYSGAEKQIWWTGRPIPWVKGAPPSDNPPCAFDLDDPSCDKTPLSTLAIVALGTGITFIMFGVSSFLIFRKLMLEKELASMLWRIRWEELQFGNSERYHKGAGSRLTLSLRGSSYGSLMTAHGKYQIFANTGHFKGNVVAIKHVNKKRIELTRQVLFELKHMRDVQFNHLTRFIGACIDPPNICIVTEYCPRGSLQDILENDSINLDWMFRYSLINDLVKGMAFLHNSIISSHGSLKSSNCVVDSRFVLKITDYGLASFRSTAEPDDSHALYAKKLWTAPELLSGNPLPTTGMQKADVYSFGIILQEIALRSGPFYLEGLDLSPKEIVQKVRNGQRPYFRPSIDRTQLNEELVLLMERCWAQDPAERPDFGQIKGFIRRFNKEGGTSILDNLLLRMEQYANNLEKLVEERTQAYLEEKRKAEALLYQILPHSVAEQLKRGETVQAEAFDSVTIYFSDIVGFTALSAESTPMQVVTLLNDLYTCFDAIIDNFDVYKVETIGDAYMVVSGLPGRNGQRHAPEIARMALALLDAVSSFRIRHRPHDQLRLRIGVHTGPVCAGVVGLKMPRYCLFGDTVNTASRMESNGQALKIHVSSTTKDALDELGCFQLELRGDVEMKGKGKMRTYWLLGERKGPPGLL

Regarding `CC1CCC(C(=O)N(c2cc(C#CC(C)(C)C)sc2C(=O)O)C2CCC(O)CC2)CC1` (stereo not drawn), the Potency result in assay [1] was “inactive”.
For the compound `Nc1ncnc2c1ncn2[C@@H]1O[C@H](CO)C[C@@H]1O`, the Potency result in assay [2] and in assay [3] was “inactive” in each case.
`CCN(CC)CCOC(=O)c1ccc(N)cc1`: the Potency result in assay [1] and in assay [3] was “inactive” throughout. The outcome in assay [4], in assay [5], in assay [6], in assay [7] and in assay [8] was inactive.
Take `CCS(=O)(=O)N1CC(CC#N)(n2cc(-c3ncnc4[nH]ccc34)cn2)C1`: in assay [1], the Potency entry is “inactive”.
On the same count and under the same terms, the entry for `COC(=O)C1=CO[C@@H](O)[C@@H]2C(CO)=CC[C@@H]12` is “inactive”; for `CO[C@H]1C(=O)[C@]2(C)[C@@H](OC)C[C@H]3OC[C@@]3(OC(C)=O)[C@H]2[C@H](OC(=O)c2ccccc2)[C@]2(O)C[C@H](OC(=O)[C@H](O)[C@@H](NC(=O)OC(C)(C)C)c3ccccc3)C(C)=C1C2(C)C` it is 0.001 µM (active).
Same read-out and setting: the entry for `Cc1c(NC(=O)c2ccc(C(C)(C)C)cc2)cccc1-c1cn(C)c(=O)c(Nc2ccc(C(=O)N3CCOCC3)cc2)n1` is “inactive”; for `CNC(=O)c1ccccc1Sc1ccc2c(C=Cc3ccccn3)n[nH]c2c1` it is 4.18 µM (active).
With `C[C@H](NC(=O)c1sccc1OCc1ccc(Cl)cc1)c1ccccc1`, the Potency in assay [1] was 14.8 µM (active).
For `O=C1NCC2(CCN(CCc3ccccc3)CC2)O1`, the Potency entry in assay [1] and in assay [3] was “inactive” in each case. The result in assay [4], in assay [5], in assay [6], in assay [7] and in assay [8] was inactive.
As to `Cc1cnc(C(=O)O)c[n+]1[O-]`, the Potency result in assay [2], in assay [1] and in assay [3] was “inactive” in each case.
Regarding `CN1[C@@H]2CCC[C@@H]1CC(NC(=O)c1nn(C)c3ccccc13)C2` (stereo partly drawn), in assay [1], the Potency entry is “inactive”.
With `NC(=O)c1cccc(-c2cc(Nc3ccc(OC(F)(F)F)cc3)ncn2)c1`, the Potency result in assay [1] was “inactive”.
